For 35 compounds, outcome and fluorescence, % of fluorescent control results are on record in PubChem BioAssay (Tox21).

A number with no mark means an inactive call. Calls of active or inactive are those of the source. Calls come from the whole dose curve; as a rule, active = well fitted curve in the direction sought with a large enough effect in the repeat runs; inconclusive = weak or mixed curves; inactive = flat fitted curve, though single readings scatter.
% is set by controls: 0 for no effect and ±100 for the full control effect.

The nature of the assay: qHTS assay to test for compound auto fluorescence at 590 nm (red) in HEK293 cell free culture (AID 720683). The settings on record: cell-free medium autofluorescence, Ex540/Em590 red; series mostly up to 91.3 µM. The essentials: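 Red-channel autofluorescence of compounds in culture medium (DMEM, 10% FBS), no cells, measured at 540/590 nm. Rose Bengal sodium is the reference fluorophore for equivalence.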
For orientation: Quantitative high-throughput screening tests each substance at several concentrations.
For the compound `FC(F)(F)c1ccccc1`, the result was inactive.

As to `Cc1ccc([N+](=O)[O-])cc1Cl`, the result was inactive. Turning to `NC(=O)Cc1cccc(C(=O)c2ccccc2)c1N`, the outcome was inactive.

Turning to `CN(C)CC[C@@H](c1ccc(Cl)cc1)c1ccccn1`, the compound was classed as inactive. Same read-out and setting: in the case of `COc1cc(C)ccc1C(C)C` it was “inactive”; in that of `CCCCC(CC)COC(=O)COc1cc(Cl)c(Cl)cc1Cl` (stereo not given), “inactive”; in that of `CCOc1ccc(NC(N)=O)cc1`, “inactive”. For the compound `C1CCOC1`, the compound was classed as inactive.

Turning to `C=C(C)C(=O)OCCOP(=O)(O)O`, the compound was called inactive. With `C=Cc1ccccc1`, the compound was classed as inactive. The same measure, in the same setting: as for `CC/C=C\CCOC(=O)CCCCC`, the entry is “inactive”; as for `CC1CN(c2ccccc2)NC1=O` (stereo not given), “inactive”; as for `Cc1c(C(=O)NCCO)[n+](=O)c2ccccc2n1[O-]`, “inactive”. Turning to `Cc1cc(S(=O)(=O)O)c(N)cc1Cl`, the call was inactive. `NC1=NCC2c3ccccc3Cc3ccccc3N12` (stereo not given): the compound was classed as inactive. Turning to `CCc1nnc(NS(=O)(=O)c2ccc(N)cc2)s1`, the compound was classed as inactive.

Consider `COc1ccc(Nc2ccc(OC)cc2)cc1`, for which the compound was classed as inactive. In the case of `O=C(O[C@@H](C(=O)O)[C@@H](OC(=O)c1ccccc1)C(=O)O)c1ccccc1`, the outcome was inactive. Turning to `CCCCC(=O)O[C@]1(C(=O)CO)[C@H](C)C[C@H]2[C@@H]3CCC4=CC(=O)C=C[C@]4(C)[C@@]3(F)[C@@H](O)C[C@@]21C`, the outcome was inactive. For `C[C@@H]1CN(c2c(F)c(N)c3c(=O)c(C(=O)O)cn(C4CC4)c3c2F)C[C@H](C)N1`, the compound was classed as inactive. Turning to `NNS(=O)(=O)c1ccc(Oc2ccc(S(=O)(=O)NN)cc2)cc1`, the compound was classed as inactive. For the compound `CCN(CC)C(=O)N(CC)CC`, the outcome was inactive. On the same count and under the same terms, in the case of `Cc1ccsc1C(=CCCN1CCC[C@@H](C(=O)O)C1)c1sccc1C` it was “inactive”. Consider `CN1CCN(c2c(F)cc3c(=O)c(C(=O)O)cn4c3c2SCC4)CC1`, for which the outcome was inactive. Same read-out and setting: in the case of `CC(C)(C)C1CCCCC1=O` (stereo not given) it was “inactive”; in that of `CC1(C)C(=O)N(Cl)C(=O)N1Br`, “inactive”; in that of `Cc1c(N)cccc1N`, “inactive”. Same read-out and setting: in the case of `CC(=O)Nc1ccc(C)c(Cl)c1` it was “inactive”; in that of `CN(C)CCOc1ccccc1Cc1ccccc1`, “inactive”; in that of `CC(C)C(=O)OCC(C)(C)C(O)C(C)C` (stereo not given), “inactive”. For `OCCN1CCN(CCO)CC1`, the outcome was inactive. Same read-out and setting: in the case of `Cc1nnc(SCC2=C(C(=O)O)N3C(=O)[C@@H](NC(=O)Cn4cnnn4)[C@H]3SC2)s1` it was “inactive”. For the compound `CS(=O)(=O)c1ccc([C@@H](O)[C@@H](CF)NC(=O)C(Cl)Cl)cc1`, the fluorescence, % of fluorescent control is -0.0638% [at 18.6 µM]. For `CCCCC1CCC(=O)O1` (stereo not given), the compound was called inactive. Turning to `NC/C=C/C(=O)O`, the outcome was inactive.
